# CCT modulator: modulators of cytosolic chaperonin (CCT/TRiC) activity; 360,000 compounds, 0.3% hits; activity change, % (test concentration not listed), hits read low; purified chaperonin ATPase assay, HTRF ADP detection, 30 min; AID 651819; in the data active means activity change below about -30%
#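 ATPase activity: ADP formed was measured by HTRF Transcreener (665/615 nm ratio) after 30 min at 37 deg C with 10 uM ATP. Compounds screened at one 76 uM concentration against 40 or 20 nM TRiC in Tris pH 7.4/KCl/MgCl2/DTT buffer.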
# aSyn yeast inh: inhibitors of alpha-synuclein toxicity in yeast. Yeast expressing alpha-synuclein, growth rescue, BacTiter-Glo, 24 h. Potency, µM (doses to about 46.1 µM), hits mostly activators. 370,000 compounds, 0.14% hits. AID 652106; further: nearly all actives have a fitted effect of over 65% in size
#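 Readout is rescue of growth in alpha-synuclein-expressing yeast, so inhibitors of toxicity appear as activators. Growth after 24 hr at 30 deg C in galactose medium is quantified by luminescence.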
# Mito fusion act: mitochondrial division inhibition or fusion activation. 320,000 compounds, 0.23% hits. S. cerevisiae fusion-defective mutant growth rescue, CellTiterGlo 48 h. AID 485298. Potency, µM (top dose mostly 46.1 µM), most hits filed as activators; further: nearly all actives have a fitted effect of over 45% in size
#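 Luminescent cell viability in 1536-well qHTS format served as the measure of rescued growth in ts fusion-mutant S. cerevisiae cultured on non-fermentable YPEG for 48 hours at 37C.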
# Apoferritin bind: candidate novel general anesthetic via apoferritin binding. P02791. apoferritin/1-aminoanthracene competitive binding, fluorescence. Potency, µM (series often up to 77.5 µM), hits mostly inhibitors. 350,000 compounds, 0.074% hits. AID 485281; further: nearly all actives have a fitted effect of over 20% in size
# Target sequence (P02791 2-175 limits assumed): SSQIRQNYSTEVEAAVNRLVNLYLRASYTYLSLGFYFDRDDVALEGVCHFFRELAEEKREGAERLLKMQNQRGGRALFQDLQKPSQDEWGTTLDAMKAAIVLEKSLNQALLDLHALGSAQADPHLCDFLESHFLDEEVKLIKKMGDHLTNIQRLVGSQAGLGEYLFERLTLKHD
#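 Concentration-response curves derived by four-parameter Hill fitting of normalized fluorescence, where compounds displaced 1-AMA from 10 uM horse apoferritin following a brief 10 min room-temperature incubation; propofol titration acted as positive control.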
# TDP43 rescue: inhibitors of TDP-43 toxicity in yeast; TDP-43 expressing yeast growth rescue, BacTiter-Glo, 24 h; Potency, µM (doses to about 46.1 µM), most hits filed as activators; 410,000 compounds, 1.8% hits; AID 652104; further: nearly all actives have a fitted effect of over 50% in size
#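 Yeast expressing TDP-43 (pregrown in raffinose, seeded at OD600=0.02 in galactose medium) exposed to compounds 24 hr at 30 deg C. Growth read by BacTiter-Glo luminescence; rescue of toxicity appears as increased signal.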
# pAkt inh: Akt phosphorylation inhibition; Neuro2A IGF-stimulated pAkt S473 HTRF, 20 min; stronger effect = lower value; activity change, % for hits at 50 µM; 360,000 compounds, 0.32% hits; in the data active means activity change below about -80%; inconclusive means mostly about -51% to -80%
#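 Neuro2A cells in DMEM with 0.5% FBS, overnight at 37 deg C, given compound at single 50 µM final, then IGF (6 nM final) for 20 min at 37 deg C. Lysed; phospho-Akt Ser473 by HTRF after 24 h, 665/615 ratio.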
# Hits are given with their value; – = inactive; ? = inconclusive; · = no result shown; [ ] = another dose, or the depositor's remark. An excerpt weighted towards active compounds, which were near 2.5% of everything screened. Unless noted, the call rests on the fitted dose curve; in most records, active means well fitted curve in the direction sought with a large enough effect; inconclusive means small, poorly fitted or top-dose-only effect, or another doubt; inactive means no such curve, though single readings can be large; an effect the other way counts as inactive or inconclusive.
SMILES,CCT modulator,aSyn yeast inh,Mito fusion act,Apoferritin bind,TDP43 rescue,pAkt inh
COc1cccc(CNC(=O)CCc2c(C)c3cc4c(C)coc4c(C)c3oc2=O)c1,·,·,·,–,–,·
COc1ccc(-c2nc(CCNS(=O)(=O)c3ccc4c(c3)OCCO4)cs2)cc1,–,–,–,–,13µM,–
N#Cc1c(NC(=O)CN2CCOCC2)oc(-c2ccccc2)c1-c1ccccc1,–,–,–,–,–,-107.5%
COc1ccccc1NC(=S)N1CCN(c2cccc(C)c2C)CC1,–,–,–,–,18µM,–
C/C(=N\Nc1ccc(F)cc1F)c1ccccc1O,–,–,–,?,12.6µM,–
CN1CC(c2ccccn2)C2(SC(=S)N(Cc3ccccc3)C2=O)C12C(=O)Nc1ccccc12 (centres undefined),–,–,–,–,–,-84%
N#Cc1nc(-c2ccc(OCc3ccccc3)cc2)oc1NCc1cccnc1,-35.9,–,–,–,–,–
O=C1CC(c2ccccc2)CC(=O)C1Sc1ccc(Cl)cc1 (centres undefined),–,–,–,–,10µM,–
CC(=O)c1ccc(OC(=O)Oc2ccc(C(C)=O)cc2)cc1,–,–,·,·,–,–
O=C(O)CC1(CC(=O)Nc2ccc3ccccc3c2)CCCCC1,–,–,–,–,–,–
COc1ccc(-c2oc3ccccc3c2C(=O)OCc2ccc(O)cc2)cc1,–,–,–,–,–,–
CC(C)CNC(=O)c1c(N)n(/N=C/c2cccnc2)c2nc3ccccc3nc12,·,·,–,–,·,·
Cn1cc(/C=N/NC(N)=S)c2ccccc21,–,–,–,–,–[1.82 µM],–
CCc1ccc(NS(=O)(=O)c2ccc(-c3cc(C)no3)cc2)cc1,·,·,·,–,?,·
Cc1csc(CNc2ncnc3ccc(-c4ccc5c(ccn5C)c4)cc23)c1,·,·,–,·,·,·
OC(CN1CCC(Cc2ccc(F)cc2)CC1)c1ccc(Cl)cc1 (centres undefined),·,–,2.91µM,–,·,·
Ic1ccc(Nc2nc(NCCN3CCOCC3)nc(N3CCOCC3)n2)cc1,·,–,·,·,·,·
O=C(c1ccc(COc2ccc(Cl)cc2Cl)o1)N1CCCC1,–,–,–,–,13µM,–
Cc1c(CCC(=O)N2CCC[C@H]2C(=O)O)c(=O)oc2cc3oc4c(c3cc12)CCCC4,–,–,–,–,20µM,–
COc1cccc(NC(=O)c2csc3c2CCCCC3)c1,·,·,·,–,13µM,·
CCCn1c(CC)nc([N+](=O)[O-])c1S(=O)(=O)c1ccccc1,–,–,–,–,25µM,–
CCC(C)NC(=O)c1c(N)n(/N=C/c2cccnc2)c2nc3ccccc3nc12 (centres undefined),–,–,–,–,14µM,–
CC(NC(=O)Cn1nc(-c2ccccc2)c2ccccc2c1=O)c1ccccc1 (centres undefined),–,–,–,14µM,–,–
COC(=O)N1C(=O)[C@@](c2ccccc2)(C2CCCCC2)N1C(=O)OC,–,–,–,–,18µM,–
Cc1cccc(Oc2nc3ccccn3c(=O)c2/C=C(\C#N)c2nc3ccccc3s2)c1C,·,·,·,–,–,·
SMILES,CCT modulator,aSyn yeast inh,Mito fusion act,Apoferritin bind,TDP43 rescue,pAkt inh
CC(C)(C)c1ccc(C(=O)NC2CCN(Cc3ccccc3)CC2)cc1,–,–,35µM,–,–,–
Cc1cc(C)cc(NC(=S)NCC2CCCO2)c1 (centres undefined),–,–,–,–,?,-114.7%
CN(CCc1ccccc1)C(c1ccnc2ccccc12)c1nnnn1-c1ccc2c(c1)OCCO2 (centres undefined),–,–,·,·,35.5µM,–
CCOC(=O)c1[nH]c2ccccc2c1NC(=O)c1ccccc1OC,·,·,·,–,25µM,·
CCOC(=O)C1=C(O)C(=O)NC(c2ccccc2)=C(OC2CCCCC2)C1,–,–,10µM,–,–,–
O=C1NC(=O)/C(=C/c2ccc3c(c2)OC(F)(F)O3)S1,·,–,3.66µM,·,·,·
Nc1nc(NCc2ccc(Cl)c(Cl)c2)c2[nH]cnc2n1,·,–,·,·,·,·
CN1C(=O)Cc2cc(S(=O)(=O)N3CCN(c4ccc(Cl)cc4)CC3)ccc21,–,–,–,–,–,–
Cc1cc(/C=C/c2c(C)cnc3ccccc23)ccc1N(C)C,·,–,·,·,·,·
Cc1ccc(Nc2c3c(nc4nncn24)CCC3)cc1,·,·,·,–,16µM,·
CC1(Cc2ccccc2Cl)C(=O)Nc2c(Cl)ccc(Cl)c21 (centres undefined),–,13µM,·,·,32µM,–
O=C(COc1ccccc1)Nc1ccc2nc(SCC(=O)N3CCCC3)sc2c1,·,·,·,–,32µM,·
CCOC(=O)[C@]12CCCC=C1N(Cc1ccc(Cl)cc1Cl)C(=O)[C@H](CC(=O)N1CCCC1)C2,–,–,·,·,–,–
Cc1ccc(NC(=O)c2ccccc2F)cc1S(=O)(=O)N1CCCCCC1,–,–,–,–,20µM,–
CC1(C)CC(=O)C2=C(C1)NC(Nc1nc3ccccc3o1)=NC2c1cccc(F)c1 (centres undefined),·,–,·,·,·,·
CN(c1ccccc1C(=O)Nc1ccc(CC#N)cc1)S(=O)(=O)c1ccccc1,–,–,–,–,–,–
CCN(C(=O)/C=C/c1ccc(OC)cc1)C1CCS(=O)(=O)C1 (centres undefined),–,–,–,·,–,–
COc1ccc(CCNC(=O)c2ccc(Cn3c(=O)c4ccccc4n(CC(=O)C(C)(C)C)c3=O)cc2)cc1OC,·,·,·,–,–,·
CSc1nnc(-c2cc3c(s2)-c2ccccc2CC3)o1,–,–,–,–,–,–
COc1cc(C=O)c([N+](=O)[O-])cc1OC,·,·,·,–,·,·
Cc1cccc(C)c1OCCOC(=O)c1n[nH]c2ccccc12,–,–,–,–,–[1.82 µM],–
COC(=O)C1=C(C)N(Cc2ccccc2)C(=NCc2ccco2)N[C@H]1c1ccc(Br)cc1,·,·,–,?,·,·
O=C1CC(SCc2nc3ccccc3[nH]2)C(=O)N1c1ccc(Cl)cc1 (centres undefined),–,–,–,–,–,–
O=C1C=CC(=O)C2=C1C1c3ccccc3C2c2ccccc21,·,·,·,–,·,·
COc1ccc(-c2nn3c(-c4cc(-c5ccccc5)n[nH]4)nnc3s2)cc1OC,·,–,·,·,·,·
SMILES,CCT modulator,aSyn yeast inh,Mito fusion act,Apoferritin bind,TDP43 rescue,pAkt inh
O=C(NC(=S)N1CCCc2ccccc21)c1ccc(Cl)cc1,–,–,–,–,–,–
CN1CCc2nc(NC(=O)c3cccc(S(=O)(=O)N4CCc5ccccc54)c3)sc2C1,-35,?,–,?,–,–
Cc1ccc(Nc2c3c(nc4nncn24)CCC3)cc1C,·,·,·,–,?,·
Cc1noc(C)c1-c1ccc2ncnc(NCc3cccc(C(F)(F)F)c3)c2c1,·,·,·,–,·,·
COCCn1c(SCc2ccc(OC)c(F)c2)nc2ccccc2c1=O,–,–,–,–,?,–
Cc1ccc(C(=O)Nc2ncccc2C)cc1S(=O)(=O)N1CCCCC1,–,–,–,·,–,–
Oc1c(-c2cc(-c3ccco3)[nH]n2)ccc2ccccc12,–,–,?,–,10µM,–
